# Data from PubChem BioAssay (EPA / NIEHS).
# Values joined by “and” are separate entries in the source; they are usually repeats but may differ in a detail not shown here. Equal values may be shown once. Active and inactive are the calls of the source. The calls were made as follows: active = hit-call score of the fitted dose curve at least 0.9, where 1 is the maximum; inactive = score below 0.9.
# Read-out: Collagen I, COL1A1 (gene 1277)
# Assay: BSK_MyoF_CollagenI: BioMAP Diversity Plus: MyoF Assay for Collagen I Biomarker Activity (AID 2284238)
# Details: primary human lung fibroblasts
# Experimental: BSK_MyoF is a cell-based, multiplexed-readout assay that uses lung fibroblasts, […], with measurements taken at 24 hours after chemical dosing in a microplate: 96-well plate.BSK_MyoF_CollagenI is an assay component measured in the BSK_MyoF assay. It measures Collagen I antibody related to regulation of gene expression using ELISA technology.Data from the assay component BSK_MyoF_CollagenI was analyzed at the endpoint, BSK_MyoF_CollagenI, in the positive analysis fitting direction relative to DMSO as the negative control and baseline of activity. Using a type of binding reporter, gain or loss-of-signal activity can be used to understand protein changes. To generalize the intended target to other relatable targets, this assay endpoint is annotated to the 'cell adhesion molecules' intended target family, where the subfamily is 'collagen'.
# The levels of cell surface (or secreted, indicated by the prefix "s") biomarker endpoints were measured by ELISA. Overt cytotoxicity to cells in confluent adherent cultures (all systems other than the BT system) was assessed by measuring total protein levels using sulforhodamine B (SRB) staining in parallel cultures at the time of biomarker measurements, indicated as SRB endpoints. For proliferation assays for adherent cell types, individual cell types are cultured at sub-confluence and relative cell numbers quantified by SRB staining at time points optimized for each system (48 h: 3C and CASM3C systems; 72 h: BT and HDF3CGF systems; 96 h: SAg system). SRB was performed by staining cells with 0.1% SRB after fixation with 10% TCA and reading wells at 560 nm.Viability and proliferation of PBMC (T cells) was quantified by Alamar Blue reduction for the SAg and BT systems. For PBMC viability (referred to as PBMC Cytotoxicity within the assay endpoint names), cells were plated (75,000/well in a 96-well plate) and then chemical samples added for 1 h before addition of activators, SEB and TSST-1 (20 ng/mL final concentration each). Cells were incubated for 90 h. Then, Alamar Blue (20 uL/well) (Invitrogen, Cat DAL1100) was added for 6 h, and the plates were read with a fluorescence microplate reader at 546/580 nm (excitation/emission). For PBMC proliferation, cells were plated and activated as above but incubated for only 16 h prior to addition of Alamar Blue. Plates were read after 6 h.
SMILES,outcome,AC50
O=C(Cl)C(F)(F)C(F)(F)C(F)(F)C(=O)Cl,inactive,–
FC(F)=C(F)C(F)(F)C(F)(F)C(F)(F)C(F)(F)C(F)(F)C(F)(F)F,inactive,–
FC(F)(F)C(F)(F)C(F)(F)C(F)(F)C(F)(F)C(F)(F)I,–,33.1 µM (active) and 39.4 µM (active)
NCC(F)(F)C(F)(F)C(F)(F)C(F)(F)F,inactive,–
OCCC(F)(F)C(F)(F)C(F)(F)C(F)(F)F,inactive,–
FC(F)C(F)(F)COCC1CO1 (stereo not drawn),inactive,–
S=P(N1CC1)(N1CC1)N1CC1,inactive,–
FC(F)(F)COC(OCC(F)(F)F)OCC(F)(F)F,inactive,–
OC(O)(C(F)C(O)(O)C(F)(F)F)C(F)(F)F,inactive,–
O=S(=O)(O)CCC(F)(F)C(F)(F)C(F)(F)C(F)(F)C(F)(F)C(F)(F)F,inactive,–
OCc1c[nH]c2ccccc12,inactive,–
Cc1cccc(O)c1C,inactive,–
C[Si](C)(C)C(F)(F)C(F)(F)C(F)(F)F,inactive,–
